rCAG RNA binder = binds r(CAG) RNA repeats; actives 1.3% (n = 370,000); r(CAG) RNA repeat, TO-PRO-1 dye displacement fluorescence; inhibition, % at 3 µM;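 active means inhibition above the plate cutoff, the mean of all test compounds on that plate plus 3 SD, cut at about 35% in these data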;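 further: 0% = DMSO alone and 100% = 100 µM mitoxantrone as full dye displacement; higher means more dye released from RNA so lower well fluorescence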
Exocytosis inh = blocks lytic granule exocytosis. TALL-104 LAMP-1 surface exposure, flow cytometry; cells stimulated with thapsigargin and PMA. inhibition, % at 10 µM. actives 0.66% (n = 360,000);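 active means inhibition above about 55%, limit read from the data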
PG9 Ab binder = small molecules binding HIV-1 gp120 antibody PG9; inhibition, % at 6.7 µM; TR-FRET gp120-PG9 antibody binding; actives 0.43% (n = 360,000); in the data active means inhibition above about 8.5%
ABCB6 inh MLPCN = human ABCB6 transporter inhibition; AID 602162; Q9NP58; K562-ABCB6 porphyrin accumulation, flow cytometry, 1 h; stronger effect = lower value; fluorescence ratio to DMSO, % at 10 µM; actives 0.19% (n = 360,000);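 active means fluorescence ratio to DMSO below 75%, the collection mean minus 3 SD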;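 further: signal is porphyrin accumulated inside mitochondria; 100% equals median channel fluorescence of DMSO control wells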
Target sequence (Q9NP58 whole entry, looked up): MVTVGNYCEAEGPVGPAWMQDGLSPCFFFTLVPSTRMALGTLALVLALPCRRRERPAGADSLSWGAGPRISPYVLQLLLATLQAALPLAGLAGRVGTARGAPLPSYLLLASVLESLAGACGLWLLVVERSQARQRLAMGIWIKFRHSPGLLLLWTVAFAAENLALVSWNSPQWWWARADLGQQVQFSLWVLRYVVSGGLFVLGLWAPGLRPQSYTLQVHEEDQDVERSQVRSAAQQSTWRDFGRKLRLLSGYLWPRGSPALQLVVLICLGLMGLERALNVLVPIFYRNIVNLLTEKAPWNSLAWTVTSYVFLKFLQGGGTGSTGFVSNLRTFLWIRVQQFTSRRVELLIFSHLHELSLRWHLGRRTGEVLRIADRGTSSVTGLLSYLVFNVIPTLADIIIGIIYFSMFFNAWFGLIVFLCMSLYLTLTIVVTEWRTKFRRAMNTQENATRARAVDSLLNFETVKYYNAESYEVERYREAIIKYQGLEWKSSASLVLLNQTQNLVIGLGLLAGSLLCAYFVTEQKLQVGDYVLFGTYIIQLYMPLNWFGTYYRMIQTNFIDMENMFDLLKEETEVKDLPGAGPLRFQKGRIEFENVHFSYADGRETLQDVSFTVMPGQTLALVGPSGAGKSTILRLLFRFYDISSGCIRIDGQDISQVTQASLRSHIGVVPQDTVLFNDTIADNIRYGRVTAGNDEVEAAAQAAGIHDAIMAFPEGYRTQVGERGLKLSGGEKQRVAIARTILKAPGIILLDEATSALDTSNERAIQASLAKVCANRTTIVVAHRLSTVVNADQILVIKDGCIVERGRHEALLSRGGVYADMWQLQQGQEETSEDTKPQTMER
Granule exo CP1 = lytic granule exocytosis inhibition; shares compounds with Exocytosis inh; TALL-104 cells, LAMP-1 externalization, flow cytometry; stimulated with PMA plus thapsigargin; inhibition, % at 10 µM; actives 11% (n = 1,500); AID 651954; in the data active means inhibition above about 60%;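 further: 0% = stimulated vehicle wells and 100% = unstimulated wells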
* = called active by the depositor; . = no result shown. Shown are actives, neighbours in structure and some others; about 2.5% of the full set was active somewhere.

SMILES	rCAG RNA binder	Exocytosis inh	PG9 Ab binder	ABCB6 inh MLPCN	Granule exo CP1
COCCN1Cc2cc(C(=O)OC)c3c(c2C1=O)c1cc(F)ccc1n3S(=O)(=O)c1ccc(C)cc1	8.3	.	0.4	.	.
Oc1cccc2ccc(/C=C/c3ccccc3Br)nc12	15.5	-9.4	0.6	102.0	.
COc1ccc(C(=O)N2CCC(n3nccc3NC(=O)C3CC3)CC2)cc1F	-2.3	0.1	-1.2	100.0	.
COc1ccc(N(CC(=O)NCCSCc2ccc(Cl)cc2)S(C)(=O)=O)cc1Cl	2.2	66.8*	-0.9	93.0	-0.3
Clc1ccc(-c2cc(-c3nnc4sc(Cc5cccs5)nn34)[nH]n2)cc1	24.2	.	.	.	.
O=C(CSc1ccc2nnc(-c3ccccn3)n2n1)Nc1ccc(F)cc1F	1.8	-4.2	-0.5	94.0	.
COC(=O)N1C[C@H](OCc2ccccc2)[C@H]2C[C@@H]1c1ccccc1O2	-0.1	.	1.2	.	.
C=C(C)COc1ccc(-c2[nH]ncc2-c2ccccc2)c(O)c1	5.7	85.1*	2.2	107.0	4.1
Cc1ccc(C(=O)N/C(=C\c2ccc(-c3ccc(Br)cc3)o2)C(=O)NCCCN(C)C)cc1	12.1	75.1*	-8.8	103.0	99.1*
CCOC(=O)c1nnn2c1nc(N(CC)CC)c1ccccc12	-4.4	74.1*	0.2	99.0	-11.6
O=C(CN1C(=O)/C(=C\c2cccc(Br)c2)Oc2ccccc21)NCCCN1CCOCC1	1.7	64.0*	2.4	100.0	95.5*
CCOc1ccc(C=NNc2ccc(S(=O)(=O)Nc3ccccc3C(=O)O)cc2[N+](=O)[O-])cc1OC	.	1.3	.	97.0	.
Cc1ccc2c(Cl)cc(Cl)c(OCc3c(C)noc3C)c2n1	1.3	59.2*	0.3	96.0	-4.5
COc1ccc(S[C@]2(C(=O)N(C)C)CC(=O)N(C(=O)c3ccccc3)[C@@H]2c2ccc(OC)cc2)cc1	5.8	.	.	.	.
Cc1cc(C)n(-c2nc(SCCN(C)C)c3c4c(sc3n2)CCCC4)n1	8.5	70.2*	0.6	108.0	33.4
CCc1[nH]nc(C(=O)N2CCCC(N3CCN(c4ccccc4C)CC3)C2)c1C (configuration not stated)	-8.0	-8.7	0.2	106.0	.
CCN(CC)CCOC(=O)c1ccc(N/C=C(/C#N)c2nc(-c3ccc(OC)cc3)cs2)cc1	13.8	63.5*	-1.7	437.0	66.4*
O=C(NCCCN1CCCC1=O)C1CCN(S(=O)(=O)c2cccc(C(F)(F)F)c2)CC1	-6.7	0.2	-0.2	103.0	.
COc1ccc(-c2cn[nH]c2-c2ccc(OCc3ccccc3)cc2O)cc1OC	2.6	64.2*	-1.4	98.0	-3.9
O=C(OC1CCOC1=O)c1cc(S(=O)(=O)N2CCOCC2)c(Cl)cc1Cl (configuration not stated)	3.3	-4.8	1.5	97.0	.
Cc1ccc2nc(-c3ccc(N4C(=O)CC(N5CCN(CCO)CC5)C4=O)cc3)sc2c1 (configuration not stated)	1.0	66.3*	-3.8	98.0	62.1*
CN1CCN(CCCNC(=O)c2ccc(/C=C3\Sc4ccccc4N(Cc4ccccc4F)C3=O)cc2)CC1	-1.0	65.7*	-0.2	92.0	6.6
COc1ccc(C(C)(C)C)cc1NS(=O)(=O)c1cccc2cccnc12	6.0	59.0*	0.6	100.0	-11.6
N#C/C(=C\c1ccc(OCc2cccc(C(=O)O)c2)cc1)C(=O)NCc1ccco1	22.4	9.3	-0.8	92.0	.
CCC1(C)CC2(CCCN(CCC(O)(c3ccccc3)c3ccccc3)C2)CCO1 (configuration not stated)	-8.9	58.3*	0.9	97.0	-11.5
SMILES	rCAG RNA binder	Exocytosis inh	PG9 Ab binder	ABCB6 inh MLPCN	Granule exo CP1
Oc1ccc(C=Nc2ccc(N3CCOCC3)cc2)c(O)c1	16.8	-2.8	-3.3	91.0	.
COc1ccccc1-c1cc(C(F)(F)F)nc(S(=O)(=O)CCCC(=O)NCc2ccc(F)cc2)n1	-2.1	75.1*	1.0	102.0	5.1
Oc1ccccc1C1CC(c2cccs2)=NC(c2cccc(Br)c2)N1 (configuration not stated)	9.1	69.2*	-0.9	102.0	-14.6
COc1cccc(N2CCN(c3ncnc4c3[nH]c3ccc(F)cc34)CC2C)c1 (configuration not stated)	5.9	98.5*	1.1	94.0	103.6*
O=C1CC(Cc2ccc(Cl)cc2)C(=O)N1c1ccncc1 (configuration not stated)	1.1	-3.5	-0.7	93.0	.
COc1ccc(-c2csc(NC(=S)NC(=O)/C=C/c3ccco3)n2)cc1OC	22.1	-2.2	1.1	99.0	.
COc1cc2[nH]c(=S)nc(NCC3CCCO3)c2cc1OC (configuration not stated)	2.0	-3.8	1.2	93.0	.
O=C(N/N=C/c1cccn1-c1ccc(O)cc1)c1cccc2ccccc12	8.0	14.6	1.0	87.0	.
O=C1c2ccccc2S(=O)(=O)c2cc(C(=O)N(c3ccccn3)c3ccccn3)ccc21	2.1	20.6	-1.6	100.0	.
CCCC1=Nc2cc(C(=O)N3CCN(c4ccccn4)CC3)ccc2Sc2ccc(C)cc21	6.9	70.1*	0.2	89.0	-4.4
CN(c1ccccc1)S(=O)(=O)c1ccc2ccccc2c1	0.2	65.3*	-1.5	103.0	-3.7
Cc1nc2ccc(NC(=O)c3ccc(C)c(S(=O)(=O)N4CCOCC4)c3)cc2s1	7.2	3.0	1.7	92.0	.
COc1cccc(CNc2ccc(S(=O)(=O)Nc3nccs3)cc2)c1O	18.6	-1.3	-2.4	100.0	.
COc1ccc(CNC(=O)COC(=O)[C@H](Cc2c[nH]c3ccccc23)NC(=O)c2cccs2)cc1	0.5	58.1*	-0.2	99.0	32.7
COc1ccc(S(=O)(=O)Nc2ccc3c(c2)OCCO3)cc1OC	-1.4	15.1	-0.2	100.0	.
COc1ccc(Nc2nc(-c3sc(C)nc3C)cs2)cc1	-3.7	81.8*	-4.2	95.0	1.3
C=CCNc1nc(NCc2ccc(N(C)C)cc2)c2sc(-c3ccccc3)cc2n1	15.6	74.8*	0.9	99.0	92.6*
CCOc1cc(C2CC(=O)N3CN(C4CCCCC4)CSC3=C2C#N)ccc1O (configuration not stated)	19.5	-2.0	1.1	99.0	.
O=C(Nc1cnn(Cc2ccccc2)c1)c1cc2nc(-c3ccco3)cc(C(F)(F)F)n2n1	7.2	96.2*	0.5	99.0	-4.9
COc1cc(N)c(Cl)cc1C(=O)OCC(=O)c1cccs1	1.3	1.9	6.2	97.0	.
Cc1oc(-c2ccccc2)cc1C(=O)NC1CCN(Cc2ccccc2)CC1	-5.9	66.7*	-1.1	96.0	-6.8
CCN1CCN(CCNC(=O)c2ccc(/C=C3/Sc4ccccc4N(Cc4cccc(Cl)c4)C3=O)cc2)CC1	2.9	78.9*	0.2	96.0	54.5
CCOc1ccc(S(=O)(=O)N2CCC(C(=O)NCc3ccncc3)CC2)cc1Cl	4.0	15.2	0.2	98.0	.
O=C(NCCCN1CCCC1=O)C1CCN(S(=O)(=O)c2cc(C(F)(F)F)ccc2Cl)CC1	-1.6	89.8*	2.1	87.0	-11.3
Cc1ccc(N2C(=O)CC(N3CCN(c4ccccn4)CC3)C2=O)cc1 (configuration not stated)	-3.5	-1.4	0.1	104.0	.

Screens (PubChem)
